Screening data (PubChem BioAssay)
Rows were chosen to be rich in hits. Some 10% of all compounds tested hit in one or more screens of this group.
KB-V1 cytotox – KB-V1 MDR subline cytotoxicity | KB-V1 MDR cells viability, CellTiter-Glo, 72 h | 400,000 tested, 3.4% active | Potency, µM (titrated, usually from 46.1 µM), usual class: cytotoxic; further: on the % scale 0 is the no-effect control and ±100 the full control effect; nearly all actives have a fitted effect of over 60% in size
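Cytotoxicity via CellTiter-Glo luminescence after 72 h compound exposure at 37 degrees C. Cells: drug-selected KB-V1 line, DMEM phenol-red free plus 10% FBS. Compounds tested at multiple concentrations; normalized data fitted to concentration-effect curves.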
SW480 rerep – induces DNA re-replication in SW480 colon adenocarcinoma cells; SW480 DNA re-replication, Hoechst DNA content imaging, 48 h; Potency, µM (titrated, usually from 46.1 µM), for inactives: top-dose re-replication activation, usual class: activators; 340,000 tested, 1.8% active; AID 624297; further: % of control where 0% means no effect; nearly all actives have a fitted effect of over 55% in size
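Quantitative HTS format with DMSO vehicle controls; 48 hr drug incubation at 37 C, then 40 min Hoechst staining and scanning imager measurement at 405 nm excitation.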
MCF10A rerep – inducers of DNA re-replication in MCF 10A breast cells; MCF 10A DNA re-replication, Hoechst nuclear intensity, 48 h; 350,000 tested, 2.9% active; Potency, µM (highest dose often 46.1 µM), without a hit: top-dose activity, positive = re-replication, actives largely listed as activators; AID 624296; further: % of control where 0% means no effect; nearly all actives have a fitted effect of over 50% in size
Gal4-VP16 FLuc – Gal4-VP16 reporter inhibition counter-screen; 310,000 tested, 3.5% active; Drosophila S2 Gal4-VP16 UAS-luciferase, luminescence, 20 h; Potency, µM (top dose mostly 53.6 µM), inactives show at the highest dose activity, negative = inhibition, usual class: inhibitors;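 further: Gal4-VP16 expression switched on by copper sulfate through the metallothionein promoter; on the % scale 0 is the no-effect control and ±100 the full control effect; nearly all actives have a fitted effect of over 50% in size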
RORg inh – ROR gamma (mouse) transcription inhibition; P51450; Drosophila S2 Gal4-RORgamma UAS-luciferase reporter, 20 h; Potency, µM (series often up to 53.6 µM), inactives show at the top dose activity change, negative = inhibition, most hits filed as inhibitors; 310,000 tested, 5.4% active; further: on the % scale 0 is the no-effect control and ±100 the full control effect; nearly all actives have a fitted effect of over 60% in size
Target sequence (P51450 whole entry, looked up, the tested form may be a part): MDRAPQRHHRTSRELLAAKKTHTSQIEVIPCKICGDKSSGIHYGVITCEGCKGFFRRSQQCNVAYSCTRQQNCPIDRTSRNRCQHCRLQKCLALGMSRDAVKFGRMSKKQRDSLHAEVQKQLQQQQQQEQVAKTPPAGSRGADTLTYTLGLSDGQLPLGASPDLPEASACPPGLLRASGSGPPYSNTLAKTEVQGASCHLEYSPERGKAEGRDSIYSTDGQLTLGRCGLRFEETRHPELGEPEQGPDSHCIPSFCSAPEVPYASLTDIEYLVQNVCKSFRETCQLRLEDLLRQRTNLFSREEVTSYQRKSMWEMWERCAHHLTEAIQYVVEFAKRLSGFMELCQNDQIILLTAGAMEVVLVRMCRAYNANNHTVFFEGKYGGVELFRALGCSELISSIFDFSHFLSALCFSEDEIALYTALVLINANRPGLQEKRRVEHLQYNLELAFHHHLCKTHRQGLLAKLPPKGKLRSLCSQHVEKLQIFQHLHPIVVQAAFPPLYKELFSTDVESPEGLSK
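Luciferase reporter read in Schneider cells carrying Gal4-RORγ (mouse) and UAS-Photinus luciferase; cells given compound 1 h before 700 uM copper sulfate induction, then incubated 20 h at ambient temperature.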
KB-3-1 cytotox – KB-3-1 parental cell cytotoxicity; KB-3-1 viability, CellTiter-Glo ATP luminescence, 72 h; Potency, µM (top dose mostly 46.1 µM), usual class: cytotoxic; 400,000 tested, 1.4% active; AID 1347075; further: on the % scale 0 is the no-effect control and ±100 the full control effect; nearly all actives have a fitted effect of over 60% in size
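KB-3-1 cells, DMEM (no phenol red) + 10% FBS; compound by pin transfer, 72 h, 37 °C. Readout: CellTiter-Glo luminescence after 10 min. Data normalized, curve-fitted.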
An asterisk follows results filed as active; [ ] = dose if it differs, or a comment. The call rests on the fitted dose curve; in most records, active means well fitted curve in the direction sought with a large enough effect; inconclusive means small, poorly fitted or top-dose-only effect, or another doubt; inactive means no such curve, though single readings can be large; an effect the other way counts as inactive or inconclusive. Potency means the concentration at half of the fitted maximal effect.

Cc1csc(NC(=O)C2(C)CCN2C(=O)C(C)C)c1C#N (centres undefined) was read as KB-V1 cytotox inactive and KB-3-1 cytotox inactive.
For O=C(N/N=C1\CCCc2ccccc21)c1cccc([N+](=O)[O-])c1 the results were KB-V1 cytotox inactive, SW480 rerep 10%, MCF10A rerep inconclusive, Gal4-VP16 FLuc 4%, RORg inh inconclusive and KB-3-1 cytotox inactive.
COc1ccc([N+](=O)[O-])cc1C(=O)Nc1ccc(Cc2ccncc2)cc1 was read as KB-V1 cytotox inactive, SW480 rerep -17%, MCF10A rerep 9%, Gal4-VP16 FLuc -8%, RORg inh 1% and KB-3-1 cytotox inactive.
COc1ccc(-c2nc3ccc(C)cn3c2NCc2ccccc2)cc1SC1CCCCC1 was read as KB-V1 cytotox inactive, SW480 rerep 3%[9.22 µM], MCF10A rerep 18µM* and KB-3-1 cytotox inactive.
For CCOc1ccccc1CNC(=O)c1cc2oc3ccccc3c2n1C the results were KB-V1 cytotox inconclusive, SW480 rerep 26%, MCF10A rerep 15µM*, Gal4-VP16 FLuc -2%, RORg inh 24% and KB-3-1 cytotox 7.3µM*.
Screening COC(=O)c1ccc(NC(=O)CC(=O)Nc2ccc(C(=O)OC)cc2)cc1 returned KB-V1 cytotox inactive, SW480 rerep -2%, MCF10A rerep 15µM*, Gal4-VP16 FLuc -8%, RORg inh -11% and KB-3-1 cytotox inactive.
Screening Cn1c(=O)oc2cc(S(=O)(=O)Nc3ccccc3)ccc21 returned KB-V1 cytotox inactive, SW480 rerep -2%, MCF10A rerep -13%, Gal4-VP16 FLuc -6%, RORg inh -22% and KB-3-1 cytotox inactive.
For C=CCN1C(=O)S/C(=C\c2ccc3c(c2)n(C)c(=O)n3C)C1=O the results were KB-V1 cytotox 18µM*, SW480 rerep 6%, MCF10A rerep 3%, Gal4-VP16 FLuc 22%, RORg inh 23% and KB-3-1 cytotox inactive.
COc1ccc(C(=O)CN2C(=O)c3ccccc3S2(=O)=O)cc1Br was read as SW480 rerep 6%, MCF10A rerep 10%, Gal4-VP16 FLuc -17% and RORg inh 0%.
Screening O=C(NC1CCCC1)c1nc(-c2ccco2)oc1-c1ccccc1 returned KB-V1 cytotox inactive and KB-3-1 cytotox inactive.
N[C@H](CCC(=O)N[C@H](CSN=O)C(=O)NCC(=O)O)C(=O)O was read as Gal4-VP16 FLuc 2% and RORg inh -17%.
Screening CCOc1cc(CN2CCN(c3cccc(C(F)(F)F)c3)CC2)ccc1O returned KB-V1 cytotox 16µM*, SW480 rerep 13%, MCF10A rerep 6%, Gal4-VP16 FLuc -2%, RORg inh -18% and KB-3-1 cytotox inactive.
For COc1ccc(NS(=O)(=O)c2cccc3nonc23)c(OC)c1 the results were KB-V1 cytotox inconclusive, SW480 rerep 0.52µM*, MCF10A rerep -6%, Gal4-VP16 FLuc -2%, RORg inh inconclusive and KB-3-1 cytotox inactive.
Screening O=c1c(O)c(-c2ccccc2)oc2cc(O)ccc12 returned Gal4-VP16 FLuc 1% and RORg inh -37%.
`N#Cc1c(NC(=O)CS(=O)(=O)c2ccc(Cl)cc2)sc2c1CCCCC2` gave KB-V1 cytotox inactive and KB-3-1 cytotox inactive.
Screening O=C(CCl)NC(Cc1ccccc1)c1ccccc1 (centres undefined) returned KB-V1 cytotox inconclusive, SW480 rerep 16µM*, MCF10A rerep inconclusive, Gal4-VP16 FLuc 6%, RORg inh 2% and KB-3-1 cytotox inconclusive.
For CSc1ccccc1C(=O)NCCSc1ccccc1 the results were KB-V1 cytotox 18µM*, SW480 rerep -2%, MCF10A rerep 20%, Gal4-VP16 FLuc inconclusive, RORg inh inconclusive and KB-3-1 cytotox inactive.
For Cc1ccc(NC(=O)c2cc(-c3ccc(C)c(C)c3O)n[nH]2)cc1C the results were KB-V1 cytotox inactive, SW480 rerep 11%, MCF10A rerep 13%, Gal4-VP16 FLuc 3%, RORg inh 2% and KB-3-1 cytotox inactive.
Screening CCc1cc(C(=O)c2ccc(C)cc2)c(NC(=O)CCl)s1 returned KB-V1 cytotox inconclusive, SW480 rerep inconclusive, MCF10A rerep inconclusive, Gal4-VP16 FLuc -10%, RORg inh -9% and KB-3-1 cytotox 23µM*.
For CCc1nc2ccc(C(=O)NCCc3c[nH]c4ccccc34)cn2c1N(C)Cc1ccc(N(C)C)cc1 the results were KB-V1 cytotox inactive and KB-3-1 cytotox inactive.
Screening Cc1ccc(C(=O)N/N=C(\CC(C)C)c2ccccc2)cc1 returned KB-V1 cytotox inconclusive, SW480 rerep 23µM*, MCF10A rerep 16%, Gal4-VP16 FLuc inconclusive, RORg inh inconclusive and KB-3-1 cytotox inactive.
Screening COc1cc2c(c(OC)c1OC)-c1ccc(OC)c(=O)cc1C(NC(=O)c1ccccc1)CC2 (centres undefined) returned KB-V1 cytotox inconclusive, SW480 rerep 0.021µM*, MCF10A rerep inconclusive and KB-3-1 cytotox 0.0092µM*.
For CSc1nc(-c2ccc(F)cc2)cc(=O)[nH]1 the results were KB-V1 cytotox inactive, SW480 rerep 9.2µM*, MCF10A rerep 0%, Gal4-VP16 FLuc 2%, RORg inh -3% and KB-3-1 cytotox inactive.
For Cc1onc(-c2c(Cl)cccc2Cl)c1C(N)=O the results were KB-V1 cytotox inactive, SW480 rerep -5%, MCF10A rerep 10%, RORg inh -7%[0.365 µM] and KB-3-1 cytotox inactive.
`CCCCn1c(N)c(N(CC(C)C)C(=O)c2ccc(-c3ccc(Cl)cc3)o2)c(=O)[nH]c1=O` gave KB-V1 cytotox inconclusive, SW480 rerep -8%, MCF10A rerep 23µM* and KB-3-1 cytotox inconclusive.
`O=C(c1cccc(F)c1)N1CCC2(CC1)CN(c1ncccn1)C2` gave Gal4-VP16 FLuc -3% and RORg inh 7%.
COc1ccc(NS(=O)(=O)c2ccc3c(c2)CC(C)N3C(C)=O)c(OC)c1 (centres undefined) was read as KB-V1 cytotox inactive and KB-3-1 cytotox inactive.
